Sampled rows, rich in hits. Any-hit rate of the full collection: about 19%.
TDP1 cell noCPT: qHTS for Inhibitors of human tyrosyl-DNA phosphodiesterase 1 (TDP1): qHTS in cells in absence of CPT | Potency, µM (series often up to 46.2 µM), for the others: top-dose activity change, negative = growth inhibition, actives largely listed as inhibitors | DT40 Tdp1-/- hTDP1 cells, no CPT, ATP luminescence, 48 h | 420,000 tested, 15% active; further: potency means the concentration at half of the fitted maximal effect; nearly all actives have a fitted effect of over 55% in size
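Seeded 400 DT40-hTDP1 cells/well (vehicle DMSO, no 20 nM CPT); pinned compounds; ≥48 hr at 37 °C; CellTiter-Glo luminescence as viability measure.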
IL1B secr inh: blocks inflammasome-driven IL-1 beta release. THP-1 LPS/ATP IL-1B secretion, AlphaLISA, 16 h; active compounds read low. AID 743279. activity change, % at 57.5 µM. 360,000 tested, 4.7% active; in the data active means activity change below about -50%; inconclusive means mostly about -30% to -49%
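THP-1 cells pretreated 1 hr with compounds (up to 57.5 uM final), then stimulated with LPS (250 ng/mL final) plus ATP (1.25 mM final); secreted IL-1B measured by AlphaLISA after 16 hr, decreased signal indicating inhibition.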
ELG1 DNA repair: ELG1-dependent DNA repair inhibition. HEK293T ELG1-luciferase reporter, luminescence, 16 h; DNA damage induced by 5-fluorouridine. Potency, µM (highest dose often 46.1 µM), for the others: at the top dose activity change, negative = inhibition, usual class: inhibitors. 330,000 tested, 2.3% active. AID 504467; further: potency means the concentration at half of the fitted maximal effect; nearly all actives have a fitted effect of over 55% in size
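HEK293T cells expressing luciferase-tagged ELG1 (2,000/well) received 5-Fluorouridine plus compound or DMSO for 16 hr at 37 °C. Luciferase was read by ONE-Glo luminescence after 30 min at room temperature.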
Giardia kill: Giardia lamblia killing | Giardia lamblia trophozoite viability | activity change, % at 7.66 µM, hits read low | 340,000 tested, 0.15% active; in the data active means activity change below about -80%; inconclusive means between about -30% and that limit;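 further: parasites exposed to compound for two days anaerobically before the ATP read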
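Giardia trophozoites, 100 cells per well, were exposed to compounds for 48 hrs at 37 deg C under anaerobic conditions; viability was then read as ATP content by bioluminescence after 15-30 min at room temperature.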
TDP1 cell CPT: growth inhibition of DT40 Tdp1-/-;hTDP1 cells with camptothecin (screen for TDP1 inhibitors). chicken DT40 Tdp1-/-;hTDP1 cells + 20 nM CPT, ATP luminescence, 48 h. Potency, µM (doses to about 46.2 µM), for inactives: top-dose activity change, negative = growth inhibition, most hits filed as inhibitors. 420,000 tested, 12% active; further: potency means the concentration at half of the fitted maximal effect; nearly all actives have a fitted effect of over 55% in size
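Cell growth measured by CellTiter-Glo luminescence after a minimum 48 h, 37 C compound exposure with 20 nM CPT in Tdp1-knockout DT40 cells stably expressing hTDP1, seeded 400/well; qHTS titration format.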
TDP1 block: inhibitors of human tyrosyl-DNA phosphodiesterase TDP1. Q9NUW8. recombinant TDP1, AlphaScreen DNA substrate cleavage. Potency, µM (titrated, usually from 130 µM), for inactives: at the top dose activity change, negative = inhibition, usual class: inhibitors. 350,000 tested, 0.28% active; further: potency means the concentration at half of the fitted maximal effect; nearly all actives have a fitted effect of over 40% in size
Target sequence (Q9NUW8 whole entry, looked up): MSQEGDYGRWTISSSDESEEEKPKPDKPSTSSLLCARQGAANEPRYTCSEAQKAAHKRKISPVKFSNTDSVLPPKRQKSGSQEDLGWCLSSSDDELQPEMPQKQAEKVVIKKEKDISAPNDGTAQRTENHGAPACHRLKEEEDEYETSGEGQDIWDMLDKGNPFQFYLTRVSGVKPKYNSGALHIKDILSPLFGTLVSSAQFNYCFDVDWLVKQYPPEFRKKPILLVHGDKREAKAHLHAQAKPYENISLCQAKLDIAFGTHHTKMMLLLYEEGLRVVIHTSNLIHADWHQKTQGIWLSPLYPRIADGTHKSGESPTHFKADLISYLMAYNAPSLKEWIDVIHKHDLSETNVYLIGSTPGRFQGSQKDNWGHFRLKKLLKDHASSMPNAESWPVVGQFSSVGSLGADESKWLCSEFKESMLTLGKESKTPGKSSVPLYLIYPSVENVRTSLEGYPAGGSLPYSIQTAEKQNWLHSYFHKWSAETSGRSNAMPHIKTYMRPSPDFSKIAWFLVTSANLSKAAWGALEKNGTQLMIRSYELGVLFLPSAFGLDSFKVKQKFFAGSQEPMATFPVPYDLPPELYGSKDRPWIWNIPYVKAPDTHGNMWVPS
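Compounds were preincubated with Tdp1 (1 nM final) for 15 min at room temperature before substrate (15 nM final) started a 5 min reaction; beads (10 ug/ml final) were then added for 10 min before AlphaScreen detection.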
Active calls of the source: *; ? = inconclusive; . = no result shown; ! = not active in a repeat; [ ] = dose if it differs, or a comment. Unless noted, the call rests on the fitted dose curve; in most records, active means well fitted curve in the direction sought with a large enough effect; inconclusive means small, poorly fitted or top-dose-only effect, or another doubt; inactive means no such curve, though single readings can be large; an effect the other way counts as inactive or inconclusive. On the % scale 0 is the no-effect control and ±100 the full control effect.

SMILES	TDP1 cell noCPT	IL1B secr inh	ELG1 DNA repair	Giardia kill	TDP1 cell CPT	TDP1 block
CCN1CCN(Cc2ccc(NC(=O)c3cc(NC(=O)c4cc5cccc(OC)c5o4)cc(OC)c3)cc2C(F)(F)F)CC1	4.61µM*	-107.4*!	-17.2%	-23.1	5.8µM*	6.2%
COc1ccc(Cl)cc1NC(=O)Nc1ccc(C(=O)N2CCCC2)cc1	?	-64.1*	12.3%	-9.3	?	3.5%
c1ccc(-c2cn(C[C@H]3CC[C@@H]([C@@H]4CC[C@H](Cn5cc(-c6ccccn6)nn5)O4)O3)nn2)nc1	-23.5%	2.7	8.4%	1.7	-28.5%	.
O=S1(=O)c2c(F)cccc2O[C@@H](COCc2ccccc2)CN1CCc1ccc(F)cc1	?	16.2	.	7.9	?	.
CCOc1cc(/C=C/c2cc(C(F)(F)F)[nH]c(=O)n2)ccc1O	?	-62.6*	?	6.0	?	6.0%
CC(C)(C)C(=O)OCc1nc(-c2ccc(C(F)(F)F)cc2)cs1	-21.0%	-6.5	-15.3%	-6.3	-0.1%	-2.6%
O=C(c1ccccc1-n1cccn1)N1CCOc2c(cc(-c3ncc(C(F)(F)F)cc3Cl)cc2OCC2CCCO2)C1 (stereo not given)	-18.0%	.	.	.	?	.
CCOc1cc(C#N)c(NC(=O)c2cccnc2)cc1OCC	1.84µM*	49.0	7.1%	3.1	1.3µM*	5.9%
Cc1cc(NC(=O)CCCn2cc([N+](=O)[O-])cn2)n(Cc2ccc(F)cc2)n1	1.4%	24.9	-6.7%	-10.1	6.1%	5.3%
Cc1csc(=O)n1CC(=O)OCC(=O)Nc1ccc(F)c(F)c1F	2.5%	-19.5	.	.	?	.
CCN1C(=O)c2ccc(C(=O)Nc3cccc(C(=O)O)c3)cc2C1=O	-1.3%	8.5	-2.7%	-7.1	12.9%	.
COc1ccc(N=CC2=C(O)c3ccccc3C2=O)c(OC)c1	18.4µM*	-12.6	?	?	?	3.4%
Clc1ccc(CN2CCC(c3nc4ccc(Cl)cc4[nH]3)CC2)cc1	11.6µM*	-61.4*	?	6.1	16.4µM*	2.1%
COc1cccc(C(=O)NCCS(=O)(=O)N2CCCC(C)C2)c1 (stereo not given)	-27.4%	5.3	.	.	-4.2%	.
Cc1[nH]c2ccc(C(=O)NCCN3CCOCC3)cc2c1C	-4.0%	-0.3	?	-12.9	-2.8%	0.3%
COc1ccccc1CNC(=O)Cc1c(C)c2cc3c(C)coc3c(C)c2oc1=O	11.6µM*	.	.	.	16.4µM*	2.3%
CSc1ncc(Cl)c(C(=O)Nc2nnc(SC/C=C/c3ccccc3)s2)n1	-7.8%	16.3	-11.3%	8.7	-8.8%	8.8%
CCOC(=O)C1(C)CCCCCN1C(=O)c1ccc(OC)c(C(F)(F)F)c1 (stereo not given)	10.3µM*	-6.3	.	.	23.1µM*	.
CCC(=O)Nc1ccccc1-c1nc2ccccc2n(C(C)C(=O)Nc2ccc(OC)cc2)c1=O (stereo not given)	14.6µM*	.	.	.	?	0.0%
CCCCNC(=S)N(C)/N=C/c1ccc(OCC(=O)Nc2ccc(OC)cc2)c(OC)c1	?	?	10.3µM*	28.0	23.1µM*	1.1%
COc1ccc(N(CC(=O)Nc2ccccc2OC)S(=O)(=O)c2ccccc2)cc1Cl	?	-11.7	-18.0%	-0.1	13µM*	.
CCCn1nc(C(=O)Nc2cccc(S(=O)(=O)N3CCOCC3)c2)c2ccccc2c1=O	25.9µM*	?	.	.	?	.
COc1ccc(NC(=O)C2(C)CCN2Cc2csc3ccccc23)cc1OC (stereo not given)	14.6µM*	-15.1	.	.	14.6µM*	.
CCCCNc1c(-c2ccc(OC)c(SC3CCCCC3)c2)nc2cnccn12	?	-70.2*	?	12.7	?	-8.9%
Cc1cc(NC(=O)/C=C/c2ccc(Cl)cc2)no1	-10.3%	-6.2	?	12.8	-0.2%	-2.7%
SMILES	TDP1 cell noCPT	IL1B secr inh	ELG1 DNA repair	Giardia kill	TDP1 cell CPT	TDP1 block
CC(Cc1cccs1)NC(=S)Nc1ccc(Cl)cc1 (stereo not given)	?	-96.2*	1.9%	4.2	?	3.5%
Fc1ccc(-c2noc3ncnc(NCCc4ccccc4)c23)cc1	16.4µM*	.	.	.	?	-9.5%
CC(=O)c1cccc(N=Nc2c(-c3ccccc3)[nH]n(-c3ccccc3)c2=O)c1	?	9.2	8.2µM*	-7.1	?	7.6%
O=S(=O)(NCc1ccccc1)[C@@H]1CC2C=CC1C2 (stereo not given in full)	?	34.9	11.5%	-1.9	-22.1%	0.6%
CCOc1ccc(Sc2cc(C(=O)NCc3ccc(F)cc3)c3ccccc3n2)cc1	?	.	.	.	-26.9%	7.8%
CCC(=O)N1CCc2cc(S(=O)(=O)NC(Cc3ccccc3)C(=O)NCc3ccc(F)cc3)ccc21 (stereo not given)	-29.9%	.	.	.	-29.3%	-2.3%
COc1cccc(CNC(=O)CN2C(=O)CSc3c2c(C)nn3-c2ccccc2)c1	-28.5%	.	.	.	-24.5%	3.2%
O=C(NCCCN1CCCC1)c1cc(Sc2ccc(F)cc2)nc2ccccc12	-21.3%	-51.8*	-0.7%	0.1	-20.6%	5.1%
Cc1ccc2nc(-c3cccc(N)c3)[nH]c2c1	?	-3.8	?	?	14.6µM*	-1.0%[56.1 µM]
O=[N+]([O-])c1ccc(/C=C/c2ccncc2)cc1	13µM*	?	?	-18.1	?	.
COC(OC)C1(CCc2ccccc2)NC(=O)NC1=O (stereo not given)	-1.2%	-13.0	.	-20.1	-13.9%	.

Compound activity (PubChem)
